# Laboratory results published in article PMC7862700, “An all-to-all approach to the identification of sequence-specific readers for epigenetic DNA modifications on cytosine”.
# Target: SPI1 (Homo sapiens, UniProt P17947 1-270)
# Test: DAPPL (digital affinity profiling via proximity ligation, sequencing); 10 mM Tris-HCl pH 7.5, 50 mM NaCl, 1 mM DTT, 4% glycerol, room temperature, 30 min; GST-TFs on glutathione beads, 16-mer random dsDNA library, 0.1% formaldehyde crosslink after washing; high values mean tight binding
# Settings: protein: recombinant; tags: N-terminal GST; dsDNA, one strand shown
# In short: (§1)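 Binding signal is given per hexamer as its read frequency for a factor divided by its frequency in the tag-only sample. GST-fused human transcription factors were expressed in yeast, captured on glutathione beads, barcoded with DNA and pooled with that sample, then incubated with 200 nmole of a 16-mer random double-stranded DNA library in Tris/NaCl/DTT/glycerol buffer for 30 min at room temperature. The pools were then washed, crosslinked, proximity-ligated, amplified by PCR and sequenced on an Illumina NextSeq500.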
row,Sequence,binding signal
1,GGGAAG,"1.51 fold enrichment (6-mer frequency, TF over GST control)"
2,GTGTGC,"1.01 fold enrichment (6-mer frequency, TF over GST control)"
3,GGGGAA,"1.21 fold enrichment (6-mer frequency, TF over GST control)"
4,AGTGGA,"1.08 fold enrichment (6-mer frequency, TF over GST control)"
5,TAGGGA,"1.05 fold enrichment (6-mer frequency, TF over GST control)"
6,AGTGAA,"1.26 fold enrichment (6-mer frequency, TF over GST control)"
7,GAGGAA,"1.64 fold enrichment (6-mer frequency, TF over GST control)"
8,AGCGGA,"1.26 fold enrichment (6-mer frequency, TF over GST control)"
9,AAGAGG,"1.56 fold enrichment (6-mer frequency, TF over GST control)"
10,AGAGGA,"1.22 fold enrichment (6-mer frequency, TF over GST control)"
11,TGAGGA,"1.07 fold enrichment (6-mer frequency, TF over GST control)"
12,AGTGCG,"1.14 fold enrichment (6-mer frequency, TF over GST control)"
13,AGTGAT,"1.06 fold enrichment (6-mer frequency, TF over GST control)"
14,AAAGAG,"1.45 fold enrichment (6-mer frequency, TF over GST control)"

# Target: SPIB (Homo sapiens, UniProt Q01892 1-262)
# Sequence (Q01892 whole entry): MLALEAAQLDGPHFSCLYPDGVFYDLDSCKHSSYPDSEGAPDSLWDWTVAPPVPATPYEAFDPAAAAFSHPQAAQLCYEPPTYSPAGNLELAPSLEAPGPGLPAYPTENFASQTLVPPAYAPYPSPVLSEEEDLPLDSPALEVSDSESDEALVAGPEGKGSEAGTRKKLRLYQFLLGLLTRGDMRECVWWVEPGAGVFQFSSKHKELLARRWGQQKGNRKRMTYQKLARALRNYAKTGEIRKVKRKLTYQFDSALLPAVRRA
# Test: as above
# Settings: protein: recombinant; tags: N-terminal GST; dsDNA, one strand shown
# In short: as §1
row,Sequence,binding signal
1,CGCTGA,"1.01 fold enrichment (6-mer frequency, TF over GST control)"
2,AGCGTA,"1.02 fold enrichment (6-mer frequency, TF over GST control)"
3,GTGGTG,"1.02 fold enrichment (6-mer frequency, TF over GST control)"
4,TCGCAG,"1.04 fold enrichment (6-mer frequency, TF over GST control)"

# Target: T1, ELK3 (Homo sapiens, UniProt P41970 1-407)
# T1 sequence: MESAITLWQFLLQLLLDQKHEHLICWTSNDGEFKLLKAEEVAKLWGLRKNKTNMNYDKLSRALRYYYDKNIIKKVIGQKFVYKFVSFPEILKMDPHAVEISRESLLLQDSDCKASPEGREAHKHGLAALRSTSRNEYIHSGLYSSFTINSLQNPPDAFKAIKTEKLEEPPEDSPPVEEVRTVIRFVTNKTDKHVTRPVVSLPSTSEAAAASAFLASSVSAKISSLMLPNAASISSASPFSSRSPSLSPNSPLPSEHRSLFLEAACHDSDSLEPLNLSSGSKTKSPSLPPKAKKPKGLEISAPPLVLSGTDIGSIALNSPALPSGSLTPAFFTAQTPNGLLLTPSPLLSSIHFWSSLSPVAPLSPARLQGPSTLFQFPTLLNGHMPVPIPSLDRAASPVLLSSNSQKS
# Test: as above
# Settings: protein: recombinant; tags: N-terminal GST; dsDNA, one strand shown
# In short: as §1
row,Sequence,binding signal
1,CGGAAT,"1.01 fold enrichment (6-mer frequency, TF over GST control)"
2,GCCACG,"1.03 fold enrichment (6-mer frequency, TF over GST control)"
3,CCGTAG,"1.02 fold enrichment (6-mer frequency, TF over GST control)"
4,CGAGCG,"1.01 fold enrichment (6-mer frequency, TF over GST control)"
5,AAACGT,"1.06 fold enrichment (6-mer frequency, TF over GST control)"

# Target: T2, FEV (Homo sapiens, UniProt Q99581 1-238)
# T2 sequence: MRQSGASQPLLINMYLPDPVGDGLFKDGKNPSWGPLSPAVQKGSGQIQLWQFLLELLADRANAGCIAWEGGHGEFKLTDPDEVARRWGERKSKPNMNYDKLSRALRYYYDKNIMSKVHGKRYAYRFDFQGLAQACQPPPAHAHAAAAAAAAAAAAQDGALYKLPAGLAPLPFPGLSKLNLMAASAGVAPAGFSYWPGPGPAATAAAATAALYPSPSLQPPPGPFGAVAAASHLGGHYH
# Test: as above
# Settings: protein: recombinant; tags: N-terminal GST; dsDNA, one strand shown
# In short: as §1
row,Sequence,binding signal
1,CGGCCG,"1.03 fold enrichment (6-mer frequency, TF over GST control)"
2,CGGACA,"1 fold enrichment (6-mer frequency, TF over GST control)"
3,GGACCG,"1.12 fold enrichment (6-mer frequency, TF over GST control)"

# Target: T3, ETV7 (Homo sapiens, UniProt Q9Y603 1-341)
# T3 sequence: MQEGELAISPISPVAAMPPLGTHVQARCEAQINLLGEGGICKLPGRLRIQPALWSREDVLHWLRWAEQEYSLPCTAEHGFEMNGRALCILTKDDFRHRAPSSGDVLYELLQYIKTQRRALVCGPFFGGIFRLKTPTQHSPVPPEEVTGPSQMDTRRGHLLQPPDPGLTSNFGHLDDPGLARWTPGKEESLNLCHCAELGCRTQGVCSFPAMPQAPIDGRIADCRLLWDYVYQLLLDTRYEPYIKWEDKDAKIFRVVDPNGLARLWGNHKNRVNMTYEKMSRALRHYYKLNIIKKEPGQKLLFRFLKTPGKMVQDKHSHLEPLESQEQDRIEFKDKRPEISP
# Test: as above
# Settings: protein: recombinant; tags: N-terminal GST; dsDNA, one strand shown
# In short: as §1
row,Sequence,binding signal
1,AAAGTG,"1.04 fold enrichment (6-mer frequency, TF over GST control)"
2,CAGCGA,"1.01 fold enrichment (6-mer frequency, TF over GST control)"
3,GCGCGG,"1.01 fold enrichment (6-mer frequency, TF over GST control)"
4,GTGGTG,"1 fold enrichment (6-mer frequency, TF over GST control)"
5,GCCACG,"1.03 fold enrichment (6-mer frequency, TF over GST control)"
6,ACGGGT,"1.01 fold enrichment (6-mer frequency, TF over GST control)"
7,GGGTAC,"1 fold enrichment (6-mer frequency, TF over GST control)"
8,CACGGT,"1 fold enrichment (6-mer frequency, TF over GST control)"

# Target: T4, ELF5 (Homo sapiens, UniProt Q9UKW6-2 1-255)
# T4 sequence: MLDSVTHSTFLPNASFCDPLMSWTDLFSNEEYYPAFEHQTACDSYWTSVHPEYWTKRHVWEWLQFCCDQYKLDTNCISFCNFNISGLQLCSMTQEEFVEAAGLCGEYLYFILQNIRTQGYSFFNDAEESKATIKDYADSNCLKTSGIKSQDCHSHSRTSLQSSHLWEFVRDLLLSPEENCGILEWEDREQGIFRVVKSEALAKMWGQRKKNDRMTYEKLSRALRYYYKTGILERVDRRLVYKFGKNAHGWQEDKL
# Test: as above
# Settings: protein: recombinant; tags: N-terminal GST; dsDNA, one strand shown
# In short: as §1
row,Sequence,binding signal
1,TCCAGG,"1.01 fold enrichment (6-mer frequency, TF over GST control)"
2,CAAGGA,"1.03 fold enrichment (6-mer frequency, TF over GST control)"
3,GGGAAG,"1.24 fold enrichment (6-mer frequency, TF over GST control)"
4,CGGGAA,"1.06 fold enrichment (6-mer frequency, TF over GST control)"
5,AGTAGT,"1.07 fold enrichment (6-mer frequency, TF over GST control)"
6,GAGGAA,"1.11 fold enrichment (6-mer frequency, TF over GST control)"
7,AGCAGG,"1.02 fold enrichment (6-mer frequency, TF over GST control)"
8,GGGATG,"1.01 fold enrichment (6-mer frequency, TF over GST control)"
9,GGAAGG,"1 fold enrichment (6-mer frequency, TF over GST control)"
